Screening data: PubChem BioAssay, several laboratories
AMPAR-TARP mod = modulators of AMPA receptor GluA2-stargazin complexes | AID 1259245 | 40,000 tested, 3.5% active | HEK293 GluA2+stargazin, membrane potential dye (FDSS), glutamate EC50; hits were called plate by plate, in both directions | calls only at 30 µM | O88602+P19491;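 active = any of four per-well response measures lying three or more SD from its plate-wide compound average, in either direction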
Target sequence (O88602 whole entry, looked up): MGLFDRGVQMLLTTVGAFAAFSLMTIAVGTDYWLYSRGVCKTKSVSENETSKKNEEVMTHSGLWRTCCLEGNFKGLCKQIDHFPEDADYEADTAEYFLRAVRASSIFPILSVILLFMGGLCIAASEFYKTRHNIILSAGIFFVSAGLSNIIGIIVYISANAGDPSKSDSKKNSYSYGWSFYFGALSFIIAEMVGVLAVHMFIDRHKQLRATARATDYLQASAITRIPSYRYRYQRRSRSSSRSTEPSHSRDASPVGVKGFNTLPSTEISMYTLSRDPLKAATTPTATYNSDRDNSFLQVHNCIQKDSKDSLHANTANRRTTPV
Target sequence (P19491 whole entry, looked up): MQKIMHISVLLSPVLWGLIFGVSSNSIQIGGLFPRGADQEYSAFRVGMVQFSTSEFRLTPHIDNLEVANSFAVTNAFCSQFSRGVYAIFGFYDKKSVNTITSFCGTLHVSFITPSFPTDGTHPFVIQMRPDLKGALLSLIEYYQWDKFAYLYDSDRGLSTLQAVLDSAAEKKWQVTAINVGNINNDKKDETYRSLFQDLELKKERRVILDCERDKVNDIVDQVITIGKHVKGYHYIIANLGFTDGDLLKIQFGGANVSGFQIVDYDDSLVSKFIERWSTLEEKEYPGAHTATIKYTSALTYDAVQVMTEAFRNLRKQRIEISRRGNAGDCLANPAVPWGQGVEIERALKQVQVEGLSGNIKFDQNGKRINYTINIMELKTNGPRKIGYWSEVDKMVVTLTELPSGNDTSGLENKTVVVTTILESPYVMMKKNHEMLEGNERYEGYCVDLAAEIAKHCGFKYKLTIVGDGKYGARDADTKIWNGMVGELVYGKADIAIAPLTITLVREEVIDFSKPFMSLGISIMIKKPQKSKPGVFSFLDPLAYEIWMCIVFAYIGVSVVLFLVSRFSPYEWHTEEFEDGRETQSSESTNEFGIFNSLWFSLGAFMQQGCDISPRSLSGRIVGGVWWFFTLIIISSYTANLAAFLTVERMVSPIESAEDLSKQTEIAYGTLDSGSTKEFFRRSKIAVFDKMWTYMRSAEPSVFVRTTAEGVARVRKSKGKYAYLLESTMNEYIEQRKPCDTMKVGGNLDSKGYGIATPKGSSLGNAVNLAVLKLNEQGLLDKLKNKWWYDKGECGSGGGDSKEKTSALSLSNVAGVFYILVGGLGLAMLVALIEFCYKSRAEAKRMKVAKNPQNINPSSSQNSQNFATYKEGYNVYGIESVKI
GIRK2 act = GIRK2 channel activators by thallium flux; activation (% efficacy), % for hits at 37.5 µM; 34,000 tested, under 10 active; AID 1259324; HEK293 GIRK2/NPY4 cells, thallium flux fluorescence; P48051;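 active = primary screen hit, no activity in plain HEK293 cells, and in GIRK2-only cells above 5% efficacy rising with concentration; inactive = the rest, including fluorescent compounds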;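 note: efficacy is normalized control-subtracted fluorescence 15 s after thallium addition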
* hit, by the source's call; i = inactive; x = no result given; + = active, no number. Only a selection was taken, and hits are over-represented in it overall.

SMILES	AMPAR-TARP mod	GIRK2 act
COc1cc(OC)cc(C(=O)N(CCCn2ccnc2)c2nc3ccccc3s2)c1	i	i
COc1ccc(-c2ccc(=O)n(CCNS(=O)(=O)c3c(C)cc(C)cc3C)n2)cc1	i	x
COc1ccccc1-c1cnn2c(Nc3ccccc3)cc(C)nc12	i	i
CCOc1ccc(OCC)c(S(=O)(=O)NCCn2nc(-c3ccc(OC)cc3)ccc2=O)c1	+	x
O=S(=O)(c1cccc(Cl)c1)N1CCN(c2ccc3nnc(-c4ccco4)n3n2)CC1	i	i
COc1ccc(Cl)cc1NC(=O)NCC(O)Cc1ccccc1 (stereo unspecified)	+	i
O=C(Nc1nc(-c2cccnc2)cs1)C1CCN(S(=O)(=O)c2ccc(Cl)s2)CC1	+	x
COCCNc1nc2c(S(=O)(=O)c3ccccc3)nnn2c2ccc(Cl)cc12	i	i
COc1ccc(NC(=O)Cn2nc(SC)c(S(=O)(=O)c3ccccc3)c2N)c(OC)c1	+	x
CCOCCSc1ccnc2c1c(=O)n(C)c(=O)n2C	+	x
CN1C(=O)Cc2cc(NC(=O)/C=C/c3ccccc3)ccc21	+	i
NS(=O)(=O)c1ccc(NC(=O)c2ccc(Oc3ncccn3)cc2)cc1	x	i
O=C(Cc1ccccc1)Nn1c(SCc2cccc(Cl)c2)nc2ccccc2c1=O	i	x
CC(=O)N1CCc2c(sc3nc(SCC(=O)N4CCOCC4)n(-c4ccccc4)c(=O)c23)C1	i	i
O=C(Nc1cccnc1)C1CCN(c2ccc(-c3ccc(Cl)cc3)nn2)CC1	+	i
CCCC(=O)Nc1ccc(O)c(C(=O)/C=C/c2ccc(C(=O)O)cc2)c1	i	x
Cc1cc(CN2CCC(CNC(=O)C(=O)NCCC3=CCCCC3)CC2)c(C)o1	i	i
O=C(NCC(O)(c1ccccc1)C(F)(F)F)c1ccc(Cl)c(Cl)c1 (stereo unspecified)	i	i
O=C(CN1CCN(CC(=O)Nc2cccc(F)c2)CC1)Nc1ccc(Cl)cc1	+	x
CSc1ccccc1CN1CCC(CNC(=O)c2cccc(C#N)c2)CC1	i	i
Cc1ccc(-n2nnc(-c3nc(-c4ccccc4Cl)no3)c2C)cc1C	i	x
Nc1c(-c2cccc(F)c2)nsc1C(=O)N1CCN(c2cccc(Cl)c2)CC1	x	i
CCC(=O)N1CCCc2ccc(NC(=O)NCc3cccs3)cc21	x	i
CN(C)CCCNc1nc2ccc([N+](=O)[O-])cc2s1	+	i
